Test results published in PubChem BioAssay (NCATS).
Records with an inconclusive call do not appear. Active and inactive are the calls of the source. Calls follow the shape of the dose curve; as a rule, active = well fitted inhibition curve with a large enough effect; inconclusive = small, poorly fitted or top-dose-only effect; inactive = flat fitted curve, though single readings scatter.
% is scaled to controls: 0 for no effect and ±100 for the full control effect; potency is read from the fitted curve at half-maximal effect.

What follows are compounds tested on CRL-7250 (assay: Cytotoxic Profiling of Annotated Libraries Using Quantitative High-Throughput Screening (AID 1296008; also: nearly all actives have a fitted effect of over 60% in size)). Conditions: Five cell lines viability, CellTiter-Glo ATP luminescence, 48-72 h; max response: hits give low values.
Summary of the method: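 Cells exposed to compounds for 48 or 72 hr at 37 degrees Celsius. Viability read as ATP-coupled luminescence with CellTiter-Glo after 10 min at room temperature.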
With `Cc1ccc(C)c(NC(=O)[C@@H]2CCCN2S(=O)(=O)c2cccc3cccnc23)c1` the max response was -9.22% (inactive). With `C[C@@H]1CC[C@@]23CC[C@]4(C)[C@@](C=CC5[C@@]6(C)CC[C@H](O)C(C)(C)C6CC[C@]54C)(OC2=O)C3[C@H]1C` (some centres not stated) the outcome was “inactive”. `O=C(NCC(=O)N1CCCC1)Nc1ccc2cnccc2c1` was tested, and the max response was -0.26% (inactive). With `NS(=O)(=O)c1ccc(N2N=C(c3ccccc3)CC2c2ccccc2)cc1` (configuration not stated) the max response was -0.316% (inactive). `COCCNCc1ccc(-c2cc3nccc(Oc4ccc(NC(=O)C5(C(=O)Nc6ccc(F)cc6)CC5)cc4F)c3s2)nc1` was tested, and the Potency was 18.4 µM (active). `CC1(C)CCC2(C(=O)OC3OC(COC4OC(CO)C(O)C(O)C4O)C(O)C(O)C3O)CCC3(C)C(=CCC4C5(C)CCC(OC6OCC(O)C(O)C6O)C(C)(C)C5CCC43C)C2C1O` (configuration not stated) was tested, and the max response was -0.133% (inactive). For `CC1=C(C(=O)OC2CCCCC2)C(c2ccc([N+](=O)[O-])cc2)C2=C(CC(C)(C)CC2=O)N1` (configuration not stated), the max response was 1.32% (inactive). With `O=C(NCCO)c1cccc(-c2cc(Nc3ccc(OC(F)(F)F)cc3)ncn2)c1` the max response was 0.504% (inactive). With `CCC(C)C(=O)OC12C(OC(C)=O)C(C)C3(O)C(C=C(CO)CC4(O)C(=O)C(C)=CC43)C1C2(C)C` (configuration not stated) the max response was -7.79% (inactive). `C=C1CCN([C@H](C)[C@](O)(Cn2cncn2)c2ccc(F)cc2F)CC1` was tested, and the max response was -7.35% (inactive). In the case of `O=C(NCc1ccccc1-c1ccccc1C(=O)NCCc1ccccn1)OCc1ccccc1`, the max response was 2.09% (inactive). In the case of `CC(=O)O[C@@H]1[C@@H](O)[C@H](O[C@@H]2[C@@H](O)[C@@H](O)[C@H](O[C@H]3[C@H](O[C@H]4[C@H](O[C@H]5CC[C@@]6(C)C(CC[C@]7(C)C6CC=C6[C@@H]8CC(C)(C)CC[C@]8(C(=O)O)CC[C@]67C)[C@]5(C)CO)O[C@H](CO)[C@@H](O)[C@@H]4O)OC[C@@H](O)[C@@H]3O)O[C@H]2C)OC[C@H]1O` (some centres not stated), the max response was -25.8% (inactive). For `C/C(=C\CO[C@@H]1O[C@H](CO[C@H]2OC[C@](O)(CO)[C@H]2O)[C@@H](O)[C@H](O)[C@H]1O)C(C)(C)O`, the max response was -3.13% (inactive). In the case of `CC1(C)CC[C@]23CO[C@@]4(CCC5[C@@]6(C)CC[C@H](O[C@@H]7OC[C@H](O[C@@H]8O[C@H](CO)[C@@H](O)[C@H](O)[C@H]8O[C@@H]8OC[C@@H](O)[C@H](O)[C@H]8O)[C@H](O)[C@H]7O)[C@@](C)(CO)C6CC[C@@]5(C)[C@]4(C)CC2=O)[C@@H]3C1` (some centres not stated), the max response was -12.4% (inactive). For `C[C@@]12C(=O)N(c3ccc(C(=O)Nc4cccc5cccnc45)cc3)C(=O)[C@@H]1[C@@H]1C=C[C@H]2C1`, the max response was -9.69% (inactive). `COc1ccc(Sc2ccc(NC(=O)c3ccccc3Cl)cc2C#N)cc1` was tested, and the max response was -14.2% (inactive). For `CCn1nc(C2CCN(C(=O)CCO)CC2)nc1-c1cnc(N)c(-c2nnc(C(C)(C)C)o2)n1`, the max response was -9.09% (inactive). `O=C(/C=C/c1ccccc1O)O[C@@H]1O[C@H](CO)[C@@H](O)[C@H](O)[C@H]1O` was tested, and the max response was 2.59% (inactive). With `Cn1ncnc1[C@@H]1c2n[nH]c(=O)c3cc(F)cc(c23)N[C@H]1c1ccc(F)cc1` the max response was -10.4% (inactive). `C[C@@H]1CC[C@]2(C(=O)O)CC[C@]3(C)C(=CCC4[C@@]5(C)CC[C@H](O)[C@](C)(C(=O)O)C5CC[C@]43C)C2[C@]1(C)O` (some centres not stated) was tested, and the max response was -2.08% (inactive). For `Nc1nc2c(nc(Br)n2[C@@H]2O[C@@H]3COP(=O)(O)O[C@H]3[C@H]2O)c(=O)[nH]1`, the max response was -4.64% (inactive). For `CC(C)c1ccc(NC(=O)Cn2cnc3c2c(=O)n(C)c(=O)n3C)cc1`, the outcome was “inactive”. For `CC/C(C)=C/C(=O)OC1C(OC2(C)CCC3C(C4C(C)CCC42)C3(C)C)OC(C)C(O)C1O` (configuration not stated), the max response was -1.32% (inactive). For `Cc1ccc(CNc2ncnc3ccc(-c4ccc(CO)o4)cc23)o1`, the max response was -10.7% (inactive). For `CC(=O)O[C@@H]1CC2C(/C=C(\C)C(=O)[C@@]3(O)C[C@@H](C)[C@H](OC(=O)c4ccccc4)C3/C=C/1C)C2(C)C` (some centres not stated), the outcome was “inactive”. With `C=CC(C)(O)CC[C@@H]1[C@@]2(C)CCCC(C)(C)C2CC[C@@]1(C)O` (some centres not stated) the max response was -17.3% (inactive). For `COc1c2c(c(C)c3c1C(=O)OC3)O[C@@]1(C)C[C@@H](OC(C)=O)[C@]34O[C@](OC)(CC[C@]3(C)[C@H]1C2)OC4(C)C`, the max response was -3.21% (inactive).
